# Columns and labels:
# Test in all cases: PBM binding z-score (relative to random genomic background probes); higher = stronger binding; sequences stand for … in GC…GCGATTGACAGCGTAGAATGAAGG
# [1] = test system: FXR:RXRa (NR concentration 270 nM, RXRa partner concentration 90 nM)
# Summary of the method: (§1)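 Custom Agilent 4×180K protein-binding microarrays carried double-stranded probes, each with a 34-nt variable region. These regions held direct-repeat seeds, single-nucleotide variants, half-site ablations and random human genomic background sequences. Ligand-free nuclear receptor dimers were incubated on the arrays for 1 h, antibodies against each partner (one per run) detected binding, and scanned fluorescence was regression-normalized. Binding z-scores take the random background probes as reference.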
# [2] = test system: LXRa:RXRa (NR concentration 270 nM, RXRa partner concentration 90 nM)
# Summary of the method: as §1
# [3] = test system: LXRa homodimer (NR concentration 270 nM)
# Summary of the method: as §1
# [4] = test system: LXRb:RXRa (NR concentration 270 nM, RXRa partner concentration 90 nM)
# Summary of the method: as §1
# [5] = test system: LXRb homodimer (NR concentration 270 nM)
# Summary of the method: as §1
# [6] = test system: PPARa:RXRa (NR concentration 270 nM, RXRa partner concentration 90 nM)
# Summary of the method: as §1
# [7] = test system: PPARg:RXRa (NR concentration 180 nM, RXRa partner concentration 90 nM)
# Summary of the method: as §1
# [8] = test system: PPARg:RXRa 270nM:90nM, anti-RXR (NR concentration 270 nM, RXRa partner concentration 90 nM)
# Summary of the method: as §1
# [9] = test system: PPARg:RXRa 30nM:10nM, anti-RXR (NR concentration 30 nM, RXRa partner concentration 10 nM)
# Summary of the method: as §1
# [10] = test system: PPARg:RXRa 90nM:30nM, anti-RXR (NR concentration 90 nM, RXRa partner concentration 30 nM)
# Summary of the method: as §1
Sequence,PBM binding z-score [1],PBM binding z-score [2],PBM binding z-score [3],PBM binding z-score [4],PBM binding z-score [5],PBM binding z-score [6],PBM binding z-score [7],PBM binding z-score [8],PBM binding z-score [9],PBM binding z-score [10]
TCTTGTAGATCAAAGGTTAAGAAGGCCGAAGCCT,1.58,2.1,-0.0136,1.83,-0.281,4.6,8.22,8.32,9.13,9.04
CAAACTAGGTCACCGGAAGGCCAAAGTCCGCATG,4.53,3.53,0.418,2.46,0.121,5.08,8.65,7.5,4.66,7.3
TAGCCTATGTCAGATCGGGCCAGTATACGCTATA,-0.25,-0.56,-0.38,-0.651,-0.818,-0.546,0.0766,-0.557,-0.477,-0.278
GGAACGAGGGAATTCGAGTTGATAGCATGGCGAT,-0.4,-0.535,-0.72,-0.978,-1.16,-0.557,0.44,-0.504,-0.356,-0.529
CCGACTGGGGCAAGGTTACCTTAACGCACAGCCA,0.184,0.54,-0.581,0.495,-1.66,1.97,2.58,3.54,0.821,3.07
GCTGATAGGTCAACTGATGGTCAGCTAAAGCTCG,5.47,4.76,0.669,3.53,0.283,4.84,3.41,4.06,1.34,2.96
TCGAGTAGGGTACCAATGGGGCATTCAGCTTTCT,-0.419,-0.00421,-0.466,0.0817,-0.885,0.453,-0.266,0.942,0.889,0.836
TGTCAAAGTTCAAAGGTAGCGTAAGTATCCACAC,6.72,6.04,4.44,4.05,1.42,5.57,8.17,7.45,4.48,7.05
ACAGACGGGTGATGAAGGTAACTCAGGCTATCAT,-0.328,-0.456,-0.165,-0.422,-0.384,-0.198,0.613,-0.161,0.108,-0.458
TCGCGGAGGACACGAAAGGTCAGAGCTCGACATC,2.61,3.72,2.77,3.12,-0.812,3.59,1.18,2.51,0.965,1.95
CAAACTAGGTCATCCAGGACAGTGAATACATTGA,4.46,3.23,1.22,2.51,0.932,5.12,8.08,6.82,4.42,6.36
CGAACTAGGTCAGAACAGGTCAGTGAAGGATGAT,2.92,2.65,0.47,1.69,-0.091,3.73,5.27,4.8,1.67,4.11
CAAACTAGGTCAAATGTCAAAGTCGAGCCAACCA,5.99,4.61,1.45,3.78,1.49,6.77,11.8,9.72,9.92,10.8
TCTGCTAGGTCAGTTGGTCACCTAACGAGCTGCC,1.06,0.728,-0.345,0.685,0.632,1.69,1.03,2.1,1.38,1.75
AGAACGAGGGCATGCTGAGTTGATAGCAGAGTAG,0.426,0.131,-0.52,-0.164,-1.15,1.12,0.939,0.666,0.00172,0.416
CCTAGTTTGTCAAGGTCACACACGCTATAGGTAC,4.49,4.38,3.27,3.87,1.42,4.14,2.44,2.78,0.971,1.93
CCGACTGGGGCCGAAAGGTTACCATACCATCCGG,0.707,0.858,-0.0944,1.08,-1.22,2.02,1.09,1.84,0.177,1.26
TCGAGTAGGTTAGTTGGGGCATTCAGCCAACATA,0.131,-0.106,-0.363,0.412,-0.31,0.49,-0.334,0.635,0.877,0.623
GCGACTGGGGCAAAGCAGGTTACCATAAGGTTGG,1.14,0.088,-0.593,0.0291,-1.39,1.15,1.19,1.12,-0.898,0.47
CGTCCAAGGTCAATGCTAGGTAAGTGAAAGCATT,5.28,4.48,0.161,3.61,0.552,5.13,3.69,4.15,0.806,2.86
CCAGACAGGTGAAAGGTAAGTCAGTCTGGTACGC,0.207,0.575,-0.142,0.505,-0.505,2.87,4.52,5.14,3,4.82
AGAATGAGGTTACCAAAGATCAGGGCAACGCTTG,2.12,6.55,-0.189,3.11,-0.372,3.61,3.06,3.12,1.15,2.34
TCAGACAGTTGAAGGTAACTCAGGTACGCAGTCG,0.761,1.54,0.0812,0.579,-0.363,1,0.579,2.27,3.99,3.4
